Bioassay records (PubChem)
Rows were chosen to be rich in hits. Some 17% of all compounds tested hit in one or more screens of this group.
ClpP mod – qHTS Assay for Activators of ClpP; ATP-dependent Clp protease proteolytic subunit (Bacillus subtilis (strain 168)), P80244; purified B. subtilis ClpP, FRET peptide cleavage, 20 min; Potency, µM (series often up to 57.5 µM); actives 1.9% (n = 340,000); active = well fitted falling curve with a large enough effect; inconclusive = small, poorly fitted or top-dose-only effect; inactive = no such curve, though single readings can be large or run the other way; also: the source files actives as falling curves though it sought activators and does not explain the sign; nearly all actives have a fitted effect of over 65% in size
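FRET quenching reversal measured ClpP activation: 10 microg/mL B. subtilis ClpP at pH 8 with the FRET-FV decapeptide, read at 430 nm after 320 nm excitation. The 20-min minus 0-min signal was scaled between DMSO/no-enzyme wells and ADEP (5.8 microM final).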
DT40 TDP1 CPT – DT40-hTDP1 cell growth loss with CPT | chicken DT40 Tdp1-/-;hTDP1 cells + 20 nM CPT, ATP luminescence, 48 h | Potency, µM (series often up to 46.2 µM), usual class: inhibitors | actives 12% (n = 420,000); also: nearly all actives have a fitted effect of over 55% in size
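Cell growth measured by CellTiter-Glo luminescence after a minimum 48 h, 37 C compound exposure with 20 nM CPT in Tdp1-knockout DT40 cells stably expressing hTDP1, seeded 400/well; qHTS titration format.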
TDP1 block – blocks human tyrosyl-DNA phosphodiesterase 1; Q9NUW8; recombinant TDP1, AlphaScreen DNA substrate cleavage; Potency, µM (doses to about 130 µM), most hits filed as inhibitors; actives 0.28% (n = 350,000); AID 485290; also: nearly all actives have a fitted effect of over 40% in size
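Tdp1 1 nM final; 15 min RT w/ cpd; substrate 15 nM, 5 min; beads 10 ug/ml, 10 min; AlphaScreen read. Neg ctrl: no enzyme.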
TDP1 cell noCPT – qHTS for Inhibitors of human tyrosyl-DNA phosphodiesterase 1 (TDP1): qHTS in cells in absence of CPT; DT40 Tdp1-/- hTDP1 cells, no CPT, ATP luminescence, 48 h; Potency, µM (highest dose often 46.2 µM), most hits filed as inhibitors; actives 15% (n = 420,000); AID 686978, 2013; also: nearly all actives have a fitted effect of over 55% in size
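Readout: luminescence from CellTiter-Glo after 30 min in the dark at RT. Cells: DT40 Tdp1-/- with stable hTDP1, 400/well. Exposure: compounds alone, ≥48 hr, 37 °C.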
Of the large screens only hits and unclear results are named; the others gave an inactive call. Unless noted, calls follow the shape of the dose curve; as a rule, active = well fitted curve in the direction sought with a large enough effect; inconclusive = small, poorly fitted or top-dose-only effect, or another doubt; inactive = no such curve, though single readings can be large; an effect the other way counts as inactive or inconclusive.

CC1(C)CC(=O)C(CSC(=O)c2ccccc2)C(=O)C1	DT40 TDP1 CPT 13µM, TDP1 cell noCPT 13µM (no result: TDP1 block)
CCOc1ccc(N(CC(=O)NCCSCc2ccco2)S(=O)(=O)c2ccc(C)cc2)cc1	DT40 TDP1 CPT 18µM, TDP1 cell noCPT inconclusive
C=CCNC(=O)C1CC1(c1ccc(C)cc1)c1ccc(C)cc1 (centres undefined)	none (no result: TDP1 block)
O=C(CC12CC3CC(CC(C3)C1)C2)NC(=S)Nc1ccc(CN2CCOCC2)cc1	DT40 TDP1 CPT inconclusive, TDP1 cell noCPT inconclusive (no result: ClpP mod)
Cc1cc(NC2CCCCC2)n2c(n1)nc1ccccc12	TDP1 cell noCPT inconclusive
CC(C)c1ccc(NC(=O)Cc2ccc(NC(=O)N3CCCCc4ccccc43)cc2)cc1	DT40 TDP1 CPT 18µM, TDP1 cell noCPT 21µM
CC(C)(O)C(=O)NNC(=S)Nc1ccc(F)c(Cl)c1	none (no result: ClpP mod)
CC(=O)c1ccc(N2CCN(C(=O)C3CCN(S(=O)(=O)c4c(C)noc4/C=C/c4ccccc4F)CC3)CC2)cc1	DT40 TDP1 CPT inconclusive, TDP1 cell noCPT 10µM
COc1ccccc1CNC(=O)CCc1c(C)nc2cc(-c3ccccc3OC)nn2c1C	DT40 TDP1 CPT inconclusive, TDP1 cell noCPT inconclusive
O=C1NC[C@H](Cc2ccc(O)cc2)N(C[C@@H]2CCCN2C[C@H](Cc2ccccc2)N2C[C@H](Cc3ccc(O)cc3)N(CCc3ccccc3)C(=O)C2=O)C1=O	DT40 TDP1 CPT inconclusive, TDP1 cell noCPT 18µM (no result: TDP1 block)
COc1ccc(Cl)cc1NCc1nnc2n1CCCCC2	none
CCOc1ccc(-n2c(SCC(N)=O)nc3sc4c(c3c2=O)CCN(C)C4)cc1	none
O=c1c(-c2cc3ccccc3o2)[n+]([O-])c2ccccc2n1OCc1ccccn1	DT40 TDP1 CPT inconclusive, TDP1 cell noCPT 15µM
N/C(Cc1ccc(Cl)cc1)=N\OC(=O)c1cccc2ccccc12	ClpP mod inconclusive, DT40 TDP1 CPT inconclusive, TDP1 cell noCPT 29µM
COc1cccc(CNC(=O)C2CCN(Cc3cc4ccccc4n3Cc3ccc(C)cc3)CC2)c1	DT40 TDP1 CPT inconclusive, TDP1 cell noCPT 21µM
COCCNC(=O)C/C(C)=N/NC(=O)C(=O)NC1CCCCC1	none (no result: ClpP mod)
O=S1(=O)CC(N2CC=CC2)CN1Cc1ccc(F)cc1 (centres undefined)	DT40 TDP1 CPT inconclusive (no result: TDP1 block)
O=C1CSC(=S)N1/N=C/c1ccc(O)c(O)c1O	DT40 TDP1 CPT 25.9µM, TDP1 block inconclusive, TDP1 cell noCPT inconclusive
CNC(=O)C1CCN(S(=O)(=O)c2c(C)noc2/C=C/c2ccccc2F)CC1	none (no result: TDP1 block)
CC(C)(C)n1nnnc1C(c1ccccc1F)N1CCN(C2CCCC2)CC1 (centres undefined)	none
COc1cc(OC)cc(C(=O)Oc2ccc(/C=N/Nc3nc4ccccc4s3)cc2OC)c1	DT40 TDP1 CPT inconclusive, TDP1 cell noCPT inconclusive
OC[C@@H]1CN(Cc2ccc(Cl)cc2)C[C@H](n2cnc3c(NCc4ccc(F)cc4)ncnc32)O1	DT40 TDP1 CPT 18µM, TDP1 cell noCPT 18µM (no result: TDP1 block)
O=C(Nc1ccc(OCCO)cc1)c1csc([C@@H]2O[C@H](CO)[C@H](O)[C@H](O)[C@H]2O)n1	none (no result: TDP1 block)
CO[C@H]1COC(=O)[C@H](C)NC(=O)[C@@H](C)COC(=O)C/C=C\[C@@H]1C	none (no result: ClpP mod, DT40 TDP1 CPT, TDP1 cell noCPT)
CCc1nc(SCC(=O)N2CCN(C(=O)c3ccco3)CC2)c2c3c(sc2n1)CCCC3	DT40 TDP1 CPT inconclusive, TDP1 cell noCPT 13µM
O=C(Nc1ccccc1)C1=C(O)CC(c2ccc(Cl)cc2)N2CCN=C12 (centres undefined)	DT40 TDP1 CPT inconclusive, TDP1 cell noCPT 18.4µM
Cc1oncc1-c1cn2ccccc2n1	ClpP mod 25µM
CNc1nc(NCc2ccccc2)c2sccc2n1	DT40 TDP1 CPT 18µM, TDP1 cell noCPT 16µM (no result: TDP1 block)
CCOC(=O)CN(c1sc(C)c(C)c1C(=O)OCC)S(=O)(=O)c1ccc(C)cc1	DT40 TDP1 CPT inconclusive, TDP1 cell noCPT 15µM (no result: TDP1 block)
Cc1nc2ccc([N+](=O)[O-])cc2c(=O)n1Cc1ccc([N+](=O)[O-])cc1	DT40 TDP1 CPT inconclusive, TDP1 cell noCPT inconclusive (no result: TDP1 block)
Cc1ccc(S(=O)(=O)N(CCc2ccccc2)CC(=O)Nc2cc(C)ccc2C)cc1	DT40 TDP1 CPT inconclusive, TDP1 cell noCPT 16µM
CCC12CN3CC(C)(CN(C1)C3c1ccc(O)cc1O)C2=O (centres undefined)	none
O=C(COc1cccc2c1CCN(Cc1ccccc1)C2=O)N1CCCCC1	TDP1 cell noCPT inconclusive
CC(C)c1ccc(NC(=O)CNC(=O)Cn2ccc3ccccc3c2=O)cc1	none
COc1ccc(C(C(=O)NC2CCCCC2)N(C(=O)c2ccco2)c2ccc(-n3cnnn3)c(C)c2)cc1 (centres undefined)	none (no result: TDP1 block)
CNc1nc(-c2ccccc2)c2sccc2n1	DT40 TDP1 CPT inconclusive, TDP1 cell noCPT inconclusive (no result: TDP1 block)
CCn1cnc2c(=O)oc3ccc(S(=O)(=O)Nc4ccc(OC)cc4)cc3c21	DT40 TDP1 CPT inconclusive, TDP1 cell noCPT inconclusive
COc1ccc(C(=O)C[C@@H]2OC[C@H](C)N2S(=O)(=O)c2ccc(C)cc2)cc1OC	DT40 TDP1 CPT inconclusive, TDP1 cell noCPT 18µM (no result: TDP1 block)
Cn1cc(C(=O)NCc2ccc(Cl)cc2)c(=O)c2cc(S(=O)(=O)N3CCCCCC3)ccc21	DT40 TDP1 CPT inconclusive, TDP1 cell noCPT 16µM
O=C(/C=C/c1ccc(O)cc1)c1ccccc1	TDP1 cell noCPT inconclusive (no result: ClpP mod)
NC(=O)NOCc1ccccc1F	none (no result: ClpP mod)
COc1cc(C(=O)NC2CCN(CC(=O)Nc3cccc(C)c3C)CC2)cc(OC)c1OC	DT40 TDP1 CPT 18.4µM, TDP1 cell noCPT inconclusive (no result: ClpP mod, TDP1 block)
CCOc1cc(/C=N/NC(=O)CNc2cccc(C)c2)ccc1OC(=O)c1ccccc1	ClpP mod 10µM, DT40 TDP1 CPT inconclusive, TDP1 cell noCPT 18.4µM
COc1ccc(NC(=O)CSc2nc(-c3cccc(C)c3)[nH]c2-c2ccccc2)cc1OC	DT40 TDP1 CPT 9.2µM, TDP1 cell noCPT 6.51µM
O=c1c(-c2ccc(Br)cc2)[n+]([O-])c2ccccc2n1OCc1ccccn1	DT40 TDP1 CPT inconclusive, TDP1 cell noCPT inconclusive (no result: ClpP mod)
Cc1cc(C)c(NC(=O)Cn2nnc3sc4c(c3c2=O)CCC(C(C)(C)C)C4)c(C)c1 (centres undefined)	DT40 TDP1 CPT 14.6µM, TDP1 cell noCPT 20.6µM
Cc1ccc(N2CCN(S(=O)(=O)c3cc(Br)cc4c3N(C(=O)C3CC3)CC4)CC2C)cc1 (centres undefined)	DT40 TDP1 CPT 13µM, TDP1 cell noCPT 16µM
Cc1ccc(NN2C(=O)C=C(c3ccc(Cl)cc3)C2=O)cc1	DT40 TDP1 CPT 5.8µM, TDP1 cell noCPT 4.1µM (no result: TDP1 block)
CCOc1ccc2nc(NC(=O)NC3CCCCC3)sc2c1	DT40 TDP1 CPT inconclusive, TDP1 cell noCPT 21µM (no result: ClpP mod)
COc1cccc(N2CCN(C(=O)Cn3nc(C)n4c(cc5c(OC)cccc54)c3=O)CC2)c1	none
Cc1ccc2c(CC(=O)N3CCN(c4ccccc4)CC3)coc2c1	none (no result: ClpP mod)
